# In PMC7862700, “An all-to-all approach to the identification of sequence-specific readers for epigenetic DNA modifications on cytosine”:
# Key:
# Experiment in all cases: DAPPL (digital affinity profiling via proximity ligation, sequencing); 10 mM Tris-HCl pH 7.5, 50 mM NaCl, 1 mM DTT, 4% glycerol, room temperature, 30 min; GST-TFs on glutathione beads, 16-mer random dsDNA library, 0.1% formaldehyde crosslink after washing; high values mean tight binding
# FLI1 = target: T1, FLI1 (Homo sapiens, UniProt Q01543 1-452); conditions: protein: recombinant; tags: N-terminal GST; dsDNA, one strand shown
# T1 sequence: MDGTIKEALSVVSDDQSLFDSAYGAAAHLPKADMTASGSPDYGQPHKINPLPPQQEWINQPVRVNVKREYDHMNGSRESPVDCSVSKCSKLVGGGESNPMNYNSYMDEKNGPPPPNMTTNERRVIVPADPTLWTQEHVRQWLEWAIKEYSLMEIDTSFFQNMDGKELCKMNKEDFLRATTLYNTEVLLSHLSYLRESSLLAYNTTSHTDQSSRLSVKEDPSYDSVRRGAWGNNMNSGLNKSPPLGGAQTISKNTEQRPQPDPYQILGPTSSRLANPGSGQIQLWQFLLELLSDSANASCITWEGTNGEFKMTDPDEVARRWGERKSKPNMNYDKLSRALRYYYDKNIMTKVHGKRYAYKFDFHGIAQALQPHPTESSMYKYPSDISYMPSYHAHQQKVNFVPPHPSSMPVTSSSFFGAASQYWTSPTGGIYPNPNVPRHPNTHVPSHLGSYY
# Summary of the method: (§1)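 Human transcription factors fused to GST were expressed in yeast, captured on glutathione beads, given DNA barcodes and pooled with a GST-only negative control. Pools were incubated with 200 nmole of a 16-mer random double-stranded DNA library in Tris/NaCl/DTT/glycerol buffer at room temperature for 30 min. They were then washed, crosslinked with 0.1% formaldehyde, proximity-ligated (BsaI/T4 ligase, 1 h, 37 °C), PCR-amplified and sequenced on an Illumina NextSeq500. Binding signal is each 6-mer's read frequency for a factor divided by its frequency for the GST control.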
# ELK1 = target: T2, ELK1 (Homo sapiens, UniProt P19419 1-428); conditions: protein: recombinant; tags: N-terminal GST; dsDNA, one strand shown
# T2 sequence: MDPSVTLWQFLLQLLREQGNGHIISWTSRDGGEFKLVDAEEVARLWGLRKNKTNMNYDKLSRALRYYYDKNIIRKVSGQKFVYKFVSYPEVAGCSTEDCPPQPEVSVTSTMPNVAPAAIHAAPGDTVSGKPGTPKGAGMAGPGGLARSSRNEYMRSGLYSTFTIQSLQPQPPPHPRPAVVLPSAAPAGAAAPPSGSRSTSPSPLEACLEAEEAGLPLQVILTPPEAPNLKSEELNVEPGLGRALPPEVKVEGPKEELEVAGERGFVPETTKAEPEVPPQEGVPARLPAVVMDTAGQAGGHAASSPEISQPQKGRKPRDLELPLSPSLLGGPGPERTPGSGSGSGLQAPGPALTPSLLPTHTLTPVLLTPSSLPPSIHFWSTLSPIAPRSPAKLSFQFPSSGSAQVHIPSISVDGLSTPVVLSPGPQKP
# Summary of the method: as §1
# GABPA = target: T3, GABPA (Homo sapiens, UniProt Q06546 1-454); conditions: protein: recombinant; tags: N-terminal GST; dsDNA, one strand shown
# T3 sequence: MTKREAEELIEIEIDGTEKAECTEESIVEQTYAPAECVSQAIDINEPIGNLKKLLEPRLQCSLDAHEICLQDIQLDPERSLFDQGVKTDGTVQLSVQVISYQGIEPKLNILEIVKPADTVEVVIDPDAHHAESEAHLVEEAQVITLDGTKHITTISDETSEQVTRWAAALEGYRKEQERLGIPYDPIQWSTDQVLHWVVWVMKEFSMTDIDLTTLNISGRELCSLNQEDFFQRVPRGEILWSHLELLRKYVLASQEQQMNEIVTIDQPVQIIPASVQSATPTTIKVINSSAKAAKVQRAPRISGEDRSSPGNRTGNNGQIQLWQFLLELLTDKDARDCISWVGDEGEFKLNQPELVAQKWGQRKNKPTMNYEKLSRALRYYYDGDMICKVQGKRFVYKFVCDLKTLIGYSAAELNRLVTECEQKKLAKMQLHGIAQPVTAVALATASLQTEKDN
# Summary of the method: as §1
# ERG = target: T4, ERG (Homo sapiens, UniProt P11308 1-479); conditions: protein: recombinant; tags: N-terminal GST; dsDNA, one strand shown
# T4 sequence: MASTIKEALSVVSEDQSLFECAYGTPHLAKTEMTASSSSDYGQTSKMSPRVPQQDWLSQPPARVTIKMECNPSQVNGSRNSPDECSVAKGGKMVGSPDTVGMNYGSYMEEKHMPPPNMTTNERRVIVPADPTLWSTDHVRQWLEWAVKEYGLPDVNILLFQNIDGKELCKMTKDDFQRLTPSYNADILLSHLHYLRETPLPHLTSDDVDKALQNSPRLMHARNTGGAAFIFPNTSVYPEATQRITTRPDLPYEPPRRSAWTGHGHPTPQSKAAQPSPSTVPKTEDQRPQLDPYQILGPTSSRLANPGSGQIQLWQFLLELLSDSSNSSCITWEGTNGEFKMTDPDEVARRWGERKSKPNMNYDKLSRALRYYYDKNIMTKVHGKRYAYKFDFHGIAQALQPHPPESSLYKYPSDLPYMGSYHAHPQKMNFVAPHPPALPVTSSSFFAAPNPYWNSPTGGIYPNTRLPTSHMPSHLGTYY
# Summary of the method: as §1
# ELF1 = ELF1 (Homo sapiens, UniProt P32519 1-619); conditions: protein: recombinant; tags: N-terminal GST; dsDNA, one strand shown
# ELF1, sequence (P32519 whole entry): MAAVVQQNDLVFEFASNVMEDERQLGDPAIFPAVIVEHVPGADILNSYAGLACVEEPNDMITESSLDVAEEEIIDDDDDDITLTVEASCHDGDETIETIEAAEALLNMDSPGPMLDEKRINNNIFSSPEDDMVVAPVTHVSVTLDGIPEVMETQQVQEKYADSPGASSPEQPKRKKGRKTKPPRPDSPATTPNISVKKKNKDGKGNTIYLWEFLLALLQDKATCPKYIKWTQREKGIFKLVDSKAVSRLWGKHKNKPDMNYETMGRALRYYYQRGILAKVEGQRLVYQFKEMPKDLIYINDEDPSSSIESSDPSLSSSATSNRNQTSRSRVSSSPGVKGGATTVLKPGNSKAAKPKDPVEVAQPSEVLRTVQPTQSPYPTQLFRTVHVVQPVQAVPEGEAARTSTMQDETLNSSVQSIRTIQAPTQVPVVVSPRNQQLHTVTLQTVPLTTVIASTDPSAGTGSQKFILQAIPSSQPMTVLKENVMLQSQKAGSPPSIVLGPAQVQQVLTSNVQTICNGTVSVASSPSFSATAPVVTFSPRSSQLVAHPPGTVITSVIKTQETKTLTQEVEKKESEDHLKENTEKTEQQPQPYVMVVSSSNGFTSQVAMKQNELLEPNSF
# Summary of the method: as §1
# EHF = target: T5, EHF (Homo sapiens, UniProt Q9NZC4 1-300); conditions: protein: recombinant; tags: N-terminal GST; dsDNA, one strand shown
# T5 sequence: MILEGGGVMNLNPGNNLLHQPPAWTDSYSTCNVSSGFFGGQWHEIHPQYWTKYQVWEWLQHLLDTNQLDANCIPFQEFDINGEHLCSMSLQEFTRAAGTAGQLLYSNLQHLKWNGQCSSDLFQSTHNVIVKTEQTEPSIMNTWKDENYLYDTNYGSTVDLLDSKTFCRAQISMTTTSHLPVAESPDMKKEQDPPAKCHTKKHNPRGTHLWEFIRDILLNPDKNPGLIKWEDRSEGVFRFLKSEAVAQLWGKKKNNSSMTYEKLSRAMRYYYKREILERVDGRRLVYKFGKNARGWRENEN
# Summary of the method: as §1
# SPI1 = SPI1 (Homo sapiens, UniProt P17947 1-270); conditions: protein: recombinant; tags: N-terminal GST; dsDNA, one strand shown
# Summary of the method: as §1
# SPIB = SPIB (Homo sapiens, UniProt Q01892 1-262); conditions: protein: recombinant; tags: N-terminal GST; dsDNA, one strand shown
# SPIB, sequence (Q01892 whole entry): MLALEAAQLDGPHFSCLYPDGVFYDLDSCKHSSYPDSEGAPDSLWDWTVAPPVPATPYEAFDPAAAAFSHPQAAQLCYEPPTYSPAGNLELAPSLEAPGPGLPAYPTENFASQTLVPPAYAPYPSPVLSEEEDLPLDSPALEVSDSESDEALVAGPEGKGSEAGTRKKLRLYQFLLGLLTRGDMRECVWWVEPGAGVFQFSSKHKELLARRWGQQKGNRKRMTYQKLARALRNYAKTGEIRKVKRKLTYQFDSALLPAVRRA
# Summary of the method: as §1
# ELK3 = target: T6, ELK3 (Homo sapiens, UniProt P41970 1-407); conditions: protein: recombinant; tags: N-terminal GST; dsDNA, one strand shown
# T6 sequence: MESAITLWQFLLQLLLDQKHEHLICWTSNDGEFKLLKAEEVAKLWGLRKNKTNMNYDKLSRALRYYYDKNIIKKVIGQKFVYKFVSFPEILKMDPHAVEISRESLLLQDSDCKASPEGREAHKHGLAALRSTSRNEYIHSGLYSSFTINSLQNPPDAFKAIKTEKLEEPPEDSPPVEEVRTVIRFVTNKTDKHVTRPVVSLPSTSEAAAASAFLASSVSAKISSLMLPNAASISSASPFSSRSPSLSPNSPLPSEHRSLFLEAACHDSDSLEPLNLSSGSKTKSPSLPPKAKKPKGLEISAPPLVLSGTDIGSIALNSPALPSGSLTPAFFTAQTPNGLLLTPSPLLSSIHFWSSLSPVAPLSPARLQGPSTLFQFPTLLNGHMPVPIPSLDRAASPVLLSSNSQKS
# Summary of the method: as §1
# FEV = target: T7, FEV (Homo sapiens, UniProt Q99581 1-238); conditions: protein: recombinant; tags: N-terminal GST; dsDNA, one strand shown
# T7 sequence: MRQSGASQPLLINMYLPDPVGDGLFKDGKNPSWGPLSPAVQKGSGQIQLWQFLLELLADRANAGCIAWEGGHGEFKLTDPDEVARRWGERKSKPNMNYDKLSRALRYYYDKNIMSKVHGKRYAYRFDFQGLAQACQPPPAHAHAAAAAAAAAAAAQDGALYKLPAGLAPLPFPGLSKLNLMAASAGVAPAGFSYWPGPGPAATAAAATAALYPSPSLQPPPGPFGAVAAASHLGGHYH
# Summary of the method: as §1
# ETV5 = ETV5 (Homo sapiens, UniProt P41161 1-510); conditions: protein: recombinant; tags: N-terminal GST; dsDNA, one strand shown
# ETV5, sequence (P41161 whole entry): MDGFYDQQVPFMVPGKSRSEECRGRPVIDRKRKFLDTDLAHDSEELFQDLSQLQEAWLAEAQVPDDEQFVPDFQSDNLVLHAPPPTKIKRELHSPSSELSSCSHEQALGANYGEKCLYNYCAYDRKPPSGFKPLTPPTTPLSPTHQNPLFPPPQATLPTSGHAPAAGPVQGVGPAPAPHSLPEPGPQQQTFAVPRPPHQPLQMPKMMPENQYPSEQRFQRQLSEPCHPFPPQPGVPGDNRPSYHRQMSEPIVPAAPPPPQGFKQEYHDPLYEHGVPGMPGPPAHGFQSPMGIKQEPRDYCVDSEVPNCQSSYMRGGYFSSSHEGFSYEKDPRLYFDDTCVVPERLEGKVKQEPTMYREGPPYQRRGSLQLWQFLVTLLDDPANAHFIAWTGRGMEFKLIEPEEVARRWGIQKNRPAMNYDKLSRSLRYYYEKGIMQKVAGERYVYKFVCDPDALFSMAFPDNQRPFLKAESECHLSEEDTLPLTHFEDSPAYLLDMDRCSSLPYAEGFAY
# Summary of the method: as §1
# HSF1 = HSF1 (Homo sapiens, UniProt Q00613 1-529); conditions: protein: recombinant; tags: N-terminal GST; chain copies: 3; dsDNA, one strand shown
# HSF1, sequence (Q00613 whole entry): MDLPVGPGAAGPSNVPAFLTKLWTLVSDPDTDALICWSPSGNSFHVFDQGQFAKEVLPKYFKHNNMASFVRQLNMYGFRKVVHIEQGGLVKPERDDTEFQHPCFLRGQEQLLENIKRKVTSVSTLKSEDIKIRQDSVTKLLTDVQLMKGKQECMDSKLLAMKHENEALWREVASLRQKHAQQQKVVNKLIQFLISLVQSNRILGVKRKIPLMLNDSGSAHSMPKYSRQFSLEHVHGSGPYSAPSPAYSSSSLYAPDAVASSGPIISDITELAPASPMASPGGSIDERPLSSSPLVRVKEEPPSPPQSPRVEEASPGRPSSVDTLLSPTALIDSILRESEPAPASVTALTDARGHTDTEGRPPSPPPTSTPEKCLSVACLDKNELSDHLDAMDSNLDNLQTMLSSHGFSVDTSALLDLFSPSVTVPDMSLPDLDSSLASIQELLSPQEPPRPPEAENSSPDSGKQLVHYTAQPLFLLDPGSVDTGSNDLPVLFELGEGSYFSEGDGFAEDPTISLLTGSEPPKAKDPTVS
# Summary of the method: as §1
# SPIC = target: T8, SPIC (Homo sapiens, UniProt Q8N5J4 1-248); conditions: protein: recombinant; tags: N-terminal GST; dsDNA, one strand shown
# T8 sequence: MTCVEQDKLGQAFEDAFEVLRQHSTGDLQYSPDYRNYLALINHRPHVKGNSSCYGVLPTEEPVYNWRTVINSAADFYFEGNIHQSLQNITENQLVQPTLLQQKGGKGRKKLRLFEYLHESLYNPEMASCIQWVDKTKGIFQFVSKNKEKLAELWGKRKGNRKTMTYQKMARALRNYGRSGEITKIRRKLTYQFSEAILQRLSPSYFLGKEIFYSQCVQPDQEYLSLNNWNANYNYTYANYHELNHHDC
# Summary of the method: as §1
# ELF4 = ELF4 (Homo sapiens, UniProt Q99607 1-663); conditions: protein: recombinant; tags: N-terminal GST; dsDNA, one strand shown
# ELF4, sequence (Q99607 whole entry): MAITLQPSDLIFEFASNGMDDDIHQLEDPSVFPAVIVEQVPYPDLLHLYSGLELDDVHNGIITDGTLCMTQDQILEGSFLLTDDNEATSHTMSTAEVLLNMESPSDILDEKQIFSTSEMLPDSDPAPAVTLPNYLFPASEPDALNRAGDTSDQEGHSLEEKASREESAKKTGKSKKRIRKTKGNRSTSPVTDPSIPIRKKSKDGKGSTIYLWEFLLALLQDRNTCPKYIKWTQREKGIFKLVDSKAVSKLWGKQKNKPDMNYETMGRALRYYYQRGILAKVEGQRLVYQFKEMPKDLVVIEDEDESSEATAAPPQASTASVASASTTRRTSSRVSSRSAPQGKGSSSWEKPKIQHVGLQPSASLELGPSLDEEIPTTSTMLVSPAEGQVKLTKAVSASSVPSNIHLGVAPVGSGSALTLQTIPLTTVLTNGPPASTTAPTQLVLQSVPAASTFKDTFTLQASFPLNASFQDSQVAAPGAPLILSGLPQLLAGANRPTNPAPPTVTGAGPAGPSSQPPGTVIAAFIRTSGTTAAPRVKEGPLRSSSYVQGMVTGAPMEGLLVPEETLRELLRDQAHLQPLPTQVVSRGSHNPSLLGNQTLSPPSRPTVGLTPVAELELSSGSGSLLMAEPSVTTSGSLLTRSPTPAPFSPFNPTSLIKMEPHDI
# Summary of the method: as §1
# ELK4 = target: T9, ELK4 (Homo sapiens, UniProt P28324-2 1-405); conditions: protein: recombinant; tags: N-terminal GST; dsDNA, one strand shown
# T9 sequence: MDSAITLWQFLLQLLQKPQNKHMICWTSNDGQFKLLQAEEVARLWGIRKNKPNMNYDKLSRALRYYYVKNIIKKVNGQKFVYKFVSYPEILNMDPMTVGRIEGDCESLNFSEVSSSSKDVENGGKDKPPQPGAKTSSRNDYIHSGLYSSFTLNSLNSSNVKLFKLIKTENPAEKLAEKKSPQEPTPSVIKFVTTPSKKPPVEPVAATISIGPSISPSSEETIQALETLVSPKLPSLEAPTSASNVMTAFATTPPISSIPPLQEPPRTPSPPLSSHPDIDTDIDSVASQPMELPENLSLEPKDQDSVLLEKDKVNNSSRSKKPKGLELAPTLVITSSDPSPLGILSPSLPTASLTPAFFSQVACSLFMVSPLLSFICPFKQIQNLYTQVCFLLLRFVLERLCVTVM
# Summary of the method: as §1
# ETV2 = target: T10, ETV2 (Homo sapiens, UniProt O00321 1-342); conditions: protein: recombinant; tags: N-terminal GST; dsDNA, one strand shown
# T10 sequence: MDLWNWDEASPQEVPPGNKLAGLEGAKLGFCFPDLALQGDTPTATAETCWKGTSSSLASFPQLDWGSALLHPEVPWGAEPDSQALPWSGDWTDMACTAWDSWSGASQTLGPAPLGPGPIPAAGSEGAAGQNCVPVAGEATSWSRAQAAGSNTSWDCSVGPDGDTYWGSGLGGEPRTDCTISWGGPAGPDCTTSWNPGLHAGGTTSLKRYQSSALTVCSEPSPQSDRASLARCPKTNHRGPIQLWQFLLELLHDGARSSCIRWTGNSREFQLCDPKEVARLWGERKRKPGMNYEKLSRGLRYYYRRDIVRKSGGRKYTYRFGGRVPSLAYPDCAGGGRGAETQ
# Summary of the method: as §1
# ELF3 = target: T11, ELF3 (Homo sapiens, UniProt P78545 1-371); conditions: protein: recombinant; tags: N-terminal GST; dsDNA, one strand shown
# T11 sequence: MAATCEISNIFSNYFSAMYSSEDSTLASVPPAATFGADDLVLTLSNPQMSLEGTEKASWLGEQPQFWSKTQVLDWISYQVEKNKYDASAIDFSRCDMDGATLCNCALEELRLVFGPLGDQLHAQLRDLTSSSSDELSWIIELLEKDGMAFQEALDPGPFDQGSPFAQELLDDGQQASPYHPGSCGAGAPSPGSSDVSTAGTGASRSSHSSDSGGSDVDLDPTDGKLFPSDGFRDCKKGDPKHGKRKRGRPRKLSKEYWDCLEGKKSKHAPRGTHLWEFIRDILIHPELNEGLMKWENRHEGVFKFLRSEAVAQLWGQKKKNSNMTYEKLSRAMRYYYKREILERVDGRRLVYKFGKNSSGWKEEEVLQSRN
# Summary of the method: as §1
# CRX = CRX (Homo sapiens, UniProt O43186 1-299); conditions: protein: recombinant; tags: N-terminal GST; dsDNA, one strand shown
# CRX, sequence (O43186 whole entry): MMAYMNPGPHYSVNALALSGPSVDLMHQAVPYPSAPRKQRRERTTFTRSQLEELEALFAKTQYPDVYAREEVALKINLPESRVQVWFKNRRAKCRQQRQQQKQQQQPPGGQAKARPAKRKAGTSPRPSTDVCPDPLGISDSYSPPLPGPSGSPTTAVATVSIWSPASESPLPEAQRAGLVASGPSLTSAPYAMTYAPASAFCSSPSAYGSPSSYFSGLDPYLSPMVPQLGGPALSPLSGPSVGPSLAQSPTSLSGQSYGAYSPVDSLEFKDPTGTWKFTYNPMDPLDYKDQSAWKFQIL
# Summary of the method: as §1
# ETV1 = ETV1 (Homo sapiens, UniProt P50549 1-477); conditions: protein: recombinant; tags: N-terminal GST; dsDNA, one strand shown
# ETV1, sequence (P50549 whole entry): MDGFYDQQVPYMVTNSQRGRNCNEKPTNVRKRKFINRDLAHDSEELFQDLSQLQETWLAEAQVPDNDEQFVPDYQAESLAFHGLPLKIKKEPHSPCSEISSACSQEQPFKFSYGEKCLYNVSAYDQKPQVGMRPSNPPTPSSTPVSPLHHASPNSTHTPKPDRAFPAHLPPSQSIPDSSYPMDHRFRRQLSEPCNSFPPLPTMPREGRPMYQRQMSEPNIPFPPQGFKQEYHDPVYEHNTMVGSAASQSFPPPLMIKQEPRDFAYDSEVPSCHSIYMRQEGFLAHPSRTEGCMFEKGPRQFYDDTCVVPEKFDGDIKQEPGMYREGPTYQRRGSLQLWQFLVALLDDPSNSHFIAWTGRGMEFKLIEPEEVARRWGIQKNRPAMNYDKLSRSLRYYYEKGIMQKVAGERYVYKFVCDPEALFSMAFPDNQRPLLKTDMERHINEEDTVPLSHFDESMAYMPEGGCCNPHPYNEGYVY
# Summary of the method: as §1
sequence,measurement,setting,value
ATGCGC,binding signal,FLI1,"1.15 fold enrichment (6-mer frequency, TF over GST control)"
same,binding signal,ELK1,"1.18 fold enrichment (6-mer frequency, TF over GST control)"
same,binding signal,GABPA,"1.18 fold enrichment (6-mer frequency, TF over GST control)"
same,binding signal,ERG,"1.18 fold enrichment (6-mer frequency, TF over GST control)"
same,binding signal,ELF1,"1.1 fold enrichment (6-mer frequency, TF over GST control)"
same,binding signal,EHF,"1.17 fold enrichment (6-mer frequency, TF over GST control)"
same,binding signal,SPI1,"1.11 fold enrichment (6-mer frequency, TF over GST control)"
same,binding signal,SPIB,"1.21 fold enrichment (6-mer frequency, TF over GST control)"
same,binding signal,ELK3,"1.08 fold enrichment (6-mer frequency, TF over GST control)"
same,binding signal,FEV,"1.17 fold enrichment (6-mer frequency, TF over GST control)"
same,binding signal,ETV5,"1.07 fold enrichment (6-mer frequency, TF over GST control)"
same,binding signal,HSF1,"1.27 fold enrichment (6-mer frequency, TF over GST control)"
same,binding signal,SPIC,"1.13 fold enrichment (6-mer frequency, TF over GST control)"
same,binding signal,ELF4,"1.22 fold enrichment (6-mer frequency, TF over GST control)"
same,binding signal,ELK4,"1.28 fold enrichment (6-mer frequency, TF over GST control)"
same,binding signal,ETV2,"1.1 fold enrichment (6-mer frequency, TF over GST control)"
same,binding signal,ELF3,"1.1 fold enrichment (6-mer frequency, TF over GST control)"
same,binding signal,CRX,"1.14 fold enrichment (6-mer frequency, TF over GST control)"
same,binding signal,ETV1,"1.16 fold enrichment (6-mer frequency, TF over GST control)"
